Calls of active or inactive are those of the source. The calls were made as follows: active = hit-call score of the fitted dose curve at least 0.9, where 1 is the maximum; inactive = score below 0.9.

In PubChem BioAssay (EPA / NIEHS) one finds outcome and AC50 data, which are given here for 21 molecules.

Conditions in all cases: mRNA level, 48 h; actives raise or lower the signal
Read-out in assay [1]: Tumor necrosis factor receptor superfamily member 6 (Homo sapiens) (UniProt P25445)
Put plainly: LTEA_HepaRG_FAS: Life Technologies and Expression Analysis (LTEA) Assay for Fas cell surface death receptor (FAS) using HepaRG (AID 2283447). The gist of the method:
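Differentiated human HepaRG cells, pre-cultured 48 h, were exposed in duplicate for 48 h to 8-point half-log concentrations (top 100 uM, 0.5% DMSO) in serum-free induction medium; FAS mRNA measured by qRT-PCR, normalized to ACTB/GAPDH/POLR2A, bidirectional fit versus DMSO.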

Read-out in assay [2]: Fatty acid synthase (Homo sapiens) (UniProt P49327)
Put plainly: LTEA_HepaRG_FASN: Life Technologies and Expression Analysis (LTEA) Assay for Fatty Acid Synthase (FASN) using HepaRG (AID 2283448). An outline of the steps:
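FASN expression changes, up or down relative to 0.5% DMSO, were measured by qRT-PCR in human HepaRG cells after 48 h treatment with chemicals at eight concentrations (half-log steps from 100 uM).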

Read-out in assay [3]: Cyclin D2 (CCND2), CCND2 (gene 894)
The assay can be described thus: LTEA_HepaRG_CCND2: Life Technologies and Expression Analysis (LTEA) Assay for Cyclin D2 (CCND2) using HepaRG (AID 2283449).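 Also: CCND2 transcript measured by TaqMan qRT-PCR and normalised to three housekeeping genes.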 The gist of the method:
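Differentiated human HepaRG cells were exposed for 48 h in serum-free induction medium to eight half-log concentrations topping at 100 uM (0.5% DMSO vehicle). CCND2 mRNA was quantified by TaqMan qRT-PCR, normalised to ACTB, GAPDH and POLR2A, and fitted bidirectionally against DMSO.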

Read-out in assay [4]: Cyclin Dependent Kinase Inhibitor 1A (CDKN1A), CDKN1A (gene 1026)
Put plainly: LTEA_HepaRG_CDKN1A: Life Technologies and Expression Analysis (LTEA) Assay for Cyclin Dependent Kinase Inhibitor 1A (CDKN1A) using HepaRG (AID 2283450). An outline of the steps: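 Read-out is CDKN1A mRNA by TaqMan qRT-PCR, normalized to three housekeeping genes and fitted in both directions against the DMSO baseline. Human HepaRG cells were treated 48 h with test chemicals up to 100 uM in half-log steps, 0.5% DMSO.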

Read-out in assay [5]: Cyclin D1 (CCND1), CCND1 (gene 595)
Put plainly: LTEA_HepaRG_CCND1: Life Technologies and Expression Analysis (LTEA) Assay for Cyclin D1 (CCND1) using HepaRG (AID 2283451). The gist of the method:
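HepaRG plated 48 h, medium switched to serum-free induction medium, chemicals added in duplicate (top 100 uM, half-log steps, 0.5% DMSO) for 48 h, cells lysed, RNA measured by TaqMan qRT-PCR.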

Read-out in assay [6]: catalase (CAT), CAT (gene 847)
Put plainly: LTEA_HepaRG_CAT: Life Technologies and Expression Analysis (LTEA) Assay for catalase (CAT) using HepaRG (AID 2283452).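 As to AC50: TaqMan qRT-PCR signal normalized to ACTB GAPDH and POLR2A housekeeping genes.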 An outline of the steps:
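Differentiated HepaRG cells in serum-free induction medium were dosed 48 h in duplicate, eight half-log concentrations from 100 uM in 0.5% DMSO. Transcript measured by TaqMan qRT-PCR, normalised to ACTB/GAPDH/POLR2A, fitted bidirectionally against DMSO.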

Read-out in assay [7]: flavin-containing dimethylaniline monooxygenases 3 (FMO3), FMO3 (gene 2328)
The assay can be described thus: LTEA_HepaRG_FMO3: Life Technologies and Expression Analysis (LTEA) Assay for flavin-containing dimethylaniline monooxygenases 3 (FMO3) using HepaRG (AID 2283453). The gist of the method: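 Differentiated HepaRG cells in serum-free induction medium, exposed 48 h in duplicate to 8 half-log concentrations up to 100 uM in 0.5% DMSO. FMO3 mRNA by qRT-PCR, normalized to ACTB, GAPDH, POLR2A; bidirectional fit vs DMSO.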

Read-out in assay [8]: Cytochrome P450 (CYP1A1), CYP1A1 (gene 1543)
The assay can be described thus: LTEA_HepaRG_CYP1A1: Life Technologies and Expression Analysis (LTEA) Assay for Cytochrome P450 (CYP1A1) using HepaRG (AID 2283454). An outline of the steps:
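HepaRG, 48 h post-plating switched to serum-free induction medium; 8-pt conc-response (top 100 uM, half-log, 0.5% DMSO), duplicates, 48 h. Lysis in RLT, TaqMan qRT-PCR for CYP1A1; gain or loss vs DMSO.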

Chain of Fatty acid synthase (Homo sapiens) (P49327 whole entry, looked up): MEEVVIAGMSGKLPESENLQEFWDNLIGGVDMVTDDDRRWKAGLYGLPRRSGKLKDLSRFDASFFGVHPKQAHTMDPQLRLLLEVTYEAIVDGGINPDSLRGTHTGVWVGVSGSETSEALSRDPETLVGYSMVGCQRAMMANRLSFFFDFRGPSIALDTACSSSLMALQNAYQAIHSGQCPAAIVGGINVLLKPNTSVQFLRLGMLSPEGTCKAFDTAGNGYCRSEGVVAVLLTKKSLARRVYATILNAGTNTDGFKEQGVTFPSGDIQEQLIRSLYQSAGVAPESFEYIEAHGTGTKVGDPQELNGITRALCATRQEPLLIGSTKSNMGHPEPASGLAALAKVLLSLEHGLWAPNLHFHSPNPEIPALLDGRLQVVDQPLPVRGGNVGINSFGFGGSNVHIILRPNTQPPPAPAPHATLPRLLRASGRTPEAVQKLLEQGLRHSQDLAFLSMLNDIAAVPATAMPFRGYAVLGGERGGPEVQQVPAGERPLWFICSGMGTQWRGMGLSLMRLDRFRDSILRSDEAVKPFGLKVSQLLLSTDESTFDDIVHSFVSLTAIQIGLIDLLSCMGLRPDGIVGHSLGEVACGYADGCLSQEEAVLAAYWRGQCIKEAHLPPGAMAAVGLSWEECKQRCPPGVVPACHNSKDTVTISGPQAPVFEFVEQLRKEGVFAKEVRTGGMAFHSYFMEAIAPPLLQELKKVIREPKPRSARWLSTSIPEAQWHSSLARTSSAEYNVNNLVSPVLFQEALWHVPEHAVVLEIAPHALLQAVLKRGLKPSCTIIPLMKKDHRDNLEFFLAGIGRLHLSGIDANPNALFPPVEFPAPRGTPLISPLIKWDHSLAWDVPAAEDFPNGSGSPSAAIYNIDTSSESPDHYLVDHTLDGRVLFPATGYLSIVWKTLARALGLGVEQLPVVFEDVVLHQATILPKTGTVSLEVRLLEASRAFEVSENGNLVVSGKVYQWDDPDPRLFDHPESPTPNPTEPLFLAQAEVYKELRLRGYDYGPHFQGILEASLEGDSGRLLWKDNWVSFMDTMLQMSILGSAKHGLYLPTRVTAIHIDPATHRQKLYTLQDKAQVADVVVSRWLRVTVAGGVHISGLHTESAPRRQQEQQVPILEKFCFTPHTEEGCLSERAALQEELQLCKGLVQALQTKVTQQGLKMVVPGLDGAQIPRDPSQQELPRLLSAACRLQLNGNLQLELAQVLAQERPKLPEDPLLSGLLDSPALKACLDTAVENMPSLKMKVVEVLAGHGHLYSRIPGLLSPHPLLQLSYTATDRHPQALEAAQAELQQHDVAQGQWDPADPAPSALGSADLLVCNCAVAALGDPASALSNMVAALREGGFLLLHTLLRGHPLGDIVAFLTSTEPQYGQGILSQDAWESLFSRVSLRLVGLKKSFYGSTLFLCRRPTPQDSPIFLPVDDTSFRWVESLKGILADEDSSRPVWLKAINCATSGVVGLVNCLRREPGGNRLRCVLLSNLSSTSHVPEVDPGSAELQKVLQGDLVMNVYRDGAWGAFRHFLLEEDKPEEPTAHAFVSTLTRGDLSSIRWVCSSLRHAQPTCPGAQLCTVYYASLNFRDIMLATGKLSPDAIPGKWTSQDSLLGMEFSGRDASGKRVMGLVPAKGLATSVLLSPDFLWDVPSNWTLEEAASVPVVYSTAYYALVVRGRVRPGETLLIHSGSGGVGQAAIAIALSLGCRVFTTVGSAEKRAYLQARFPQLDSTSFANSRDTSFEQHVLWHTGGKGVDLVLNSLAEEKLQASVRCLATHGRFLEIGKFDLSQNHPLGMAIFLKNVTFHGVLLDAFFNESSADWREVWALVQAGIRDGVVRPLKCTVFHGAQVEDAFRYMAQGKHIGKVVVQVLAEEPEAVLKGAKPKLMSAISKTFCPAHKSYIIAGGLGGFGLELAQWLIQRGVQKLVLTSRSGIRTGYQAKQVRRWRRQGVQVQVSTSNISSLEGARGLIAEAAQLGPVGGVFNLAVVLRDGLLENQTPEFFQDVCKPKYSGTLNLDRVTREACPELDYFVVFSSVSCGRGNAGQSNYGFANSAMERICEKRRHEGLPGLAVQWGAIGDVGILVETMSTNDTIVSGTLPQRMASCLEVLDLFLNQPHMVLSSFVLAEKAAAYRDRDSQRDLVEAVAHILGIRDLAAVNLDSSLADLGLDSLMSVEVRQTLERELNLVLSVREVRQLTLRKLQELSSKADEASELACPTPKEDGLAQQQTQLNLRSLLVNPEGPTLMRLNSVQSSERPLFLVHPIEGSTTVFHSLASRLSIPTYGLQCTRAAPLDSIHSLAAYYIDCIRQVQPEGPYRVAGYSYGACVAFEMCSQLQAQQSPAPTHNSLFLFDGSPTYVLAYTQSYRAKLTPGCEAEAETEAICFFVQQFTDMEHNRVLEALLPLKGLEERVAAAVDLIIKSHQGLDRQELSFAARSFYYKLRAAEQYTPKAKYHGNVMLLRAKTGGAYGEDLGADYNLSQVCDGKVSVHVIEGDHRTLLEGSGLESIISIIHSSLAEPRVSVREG

Regarding `Oc1ccccc1`, the molecule was called inactive in assay [1], in assay [2], in assay [3], in assay [4], in assay [5] and in assay [6]. The molecule was classed as inactive in assay [7] and in assay [8].
With `CC[C@H](NC(=O)c1cc(F)ccc1NS(=O)(=O)c1cccc2cccnc12)c1ccccc1`, the molecule was classed as inactive in assay [1], in assay [2], in assay [3] and in assay [4]. In addition, the AC50 in assay [6] was 59.2 µM (active); in assay [7], 34 µM (active); in assay [8], 47.1 µM (active).
`CCO[Si](CCCNC(N)=O)(OCC)OCC`: the molecule was called inactive in assay [1], in assay [3], in assay [4], in assay [6] and in assay [7]. For the same molecule, the AC50 in assay [8] was 50 µM (active).
As for `O=C(OCCCCCCOC(=O)c1ccccc1)c1ccccc1`, the molecule was called inactive in assay [1], in assay [2], in assay [3], in assay [4], in assay [5] and in assay [6]. Besides, the outcome in assay [7] and in assay [8] was inactive.
As to `COc1cc(C(=O)NC2CCN(C)CC2)ccc1Nc1ncc2c(n1)N(C1CCCC1)CC(F)(F)C(=O)N2C`, the AC50 is 9.78 µM (active) in assay [1]; 46.5 µM (active) in assay [2]; 15.3 µM (active) in assay [6]; 12.6 µM (active) in assay [7]; 2.11 µM (active) in assay [8]. Also, the molecule was classed as inactive in assay [3] and in assay [4].
`O=c1ccc2ccccc2o1`: the molecule was classed as inactive in assay [1], in assay [2], in assay [3], in assay [4], in assay [5] and in assay [6]. In addition, the outcome in assay [7] and in assay [8] was inactive.
As to `O=CCCCC=O`, the molecule was classed as inactive in assay [1], in assay [2], in assay [3], in assay [4], in assay [6] and in assay [7]. In assay [8], the call was inactive.
Regarding `Cc1cn([C@H]2C[C@H](N=[N+]=[N-])[C@@H](CO)O2)c(=O)[nH]c1=O`, the result in assay [1], in assay [2], in assay [4], in assay [5], in assay [6] and in assay [7] was inactive. In assay [8], the molecule was called inactive.
`CCCCCc1ccc(N)cc1`: the molecule was classed as inactive in assay [1], in assay [2], in assay [3], in assay [4], in assay [5] and in assay [6]. Moreover, in assay [7], the outcome was inactive. For the same molecule, the AC50 in assay [8] was 28.8 µM (active).
Regarding `c1ccc(C[n+]2cccc3ccccc32)cc1`, the outcome in assay [1] and in assay [3] was inactive. In addition, the AC50 in assay [2] is 50 µM (active); in assay [4], 50 µM (active); in assay [6], 31.1 µM (active); in assay [7], 32.6 µM (active); in assay [8], 36.8 µM (active).
Regarding `COCC(C)OCC(C)OCC(C)O` (centres undefined), the result in assay [1], in assay [2], in assay [3], in assay [4], in assay [6] and in assay [7] was inactive. In assay [8], the result was inactive.
Take `CC(C)(C)c1csc(-c2cc3cc(OCc4ccccc4CC(=O)O)ccc3o2)n1`: the molecule was classed as inactive in assay [1], in assay [3] and in assay [4]. Besides, the AC50 was 84 µM (active) in assay [2], 28.3 µM (active) in assay [6], 73.5 µM (active) in assay [7] and 12.2 µM (active) in assay [8].
Consider `CCCC(=O)OCCC(C)C`, for which the molecule was classed as inactive in assay [1], in assay [2], in assay [4], in assay [5], in assay [6] and in assay [7]. For the same molecule, the AC50 in assay [8] was 68.2 µM (active).
For the molecule `CCN(Cc1cccnc1)C(=O)c1cccc(Cl)c1[C@]1(C)C(=O)N(Cc2ccc(OC)cc2OC)c2ccc(Cl)cc21`, the AC50 in assay [1] was 21.3 µM (active); in assay [2], 5.5 µM (active); in assay [4], 11.6 µM (active); in assay [6] it was 18.4 µM (active); in assay [7], 16.6 µM (active). Moreover, the result in assay [8] was inactive.
Turning to `O=C(O)c1ccccc1C(=O)OCc1ccccc1`, the result in assay [1], in assay [2], in assay [3], in assay [4], in assay [6] and in assay [7] was inactive. Further, in assay [8], the concentration at half-maximal activity (AC50) was 21.4 µM (active).
On to `O=C=NCCCCCCN=C=O`, for which the call in assay [1], in assay [2], in assay [3], in assay [4], in assay [6] and in assay [7] was inactive. Also, the AC50 in assay [8] is 80.1 µM (active).
For `CCCCCCCCOc1ccc(C(=O)c2ccccc2)c(O)c1`, the call in assay [1], in assay [2], in assay [3], in assay [4], in assay [5] and in assay [6] was inactive. Further, the result in assay [7] was inactive. Further, in assay [8], the AC50 is 50 µM (active).
As to `O=C(O)c1ccccc1-n1cc(C(=O)O)c(=O)c2cc(Nc3c(F)cc(F)cc3Cl)c(Cl)cc21`, the molecule was classed as inactive in assay [1], in assay [2], in assay [4], in assay [6] and in assay [7]. The AC50 in assay [8] is 20.5 µM (active).
For `CC1=CC(=O)/C(=C(/C)O)C(=O)O1`, the molecule was classed as inactive in assay [1], in assay [2], in assay [3], in assay [4], in assay [6] and in assay [7]. In assay [8], the result was inactive.
`CN(C)C(=O)C1(N2CCCCC2)CCN(CC[C@@]2(c3ccc(Cl)c(Cl)c3)CN(C(=O)c3ccccc3)CCO2)CC1`: the result in assay [1] and in assay [3] was inactive. The AC50 was 61 µM (active) in assay [2]; 84.3 µM (active) in assay [4]; 17.2 µM (active) in assay [6]; 13.7 µM (active) in assay [7]; 24.7 µM (active) in assay [8].
In the case of `Cc1ncc(CO)c(CO)c1O`, the result in assay [1], in assay [2], in assay [3], in assay [4], in assay [6] and in assay [7] was inactive. Moreover, the AC50 in assay [8] is 65.3 µM (active).

Broadly, the AC50 is the concentration at which the activity in the assay is half-maximal.
